Measured values from PubChem BioAssay AID1970 (National Center for Advancing Translational Sciences (NCATS), 2009).
Results filed as inconclusive are left out. The source made the active and inactive calls. The call rests on the fitted dose curve; in most records, active means well fitted inhibition curve with a large enough effect; inconclusive means small, poorly fitted or top-dose-only effect; inactive means flat fitted curve, though single readings scatter.

Each molecule was assayed against Dual specificity protein kinase CLK4 (Homo sapiens) (UniProt Q9HAZ1) (assay: Confirmation Assay for Inhibitors of CDC-like Kinase 4 (Kinase-Glo Assay)). Settings: recombinant Clk4, Kinase-Glo ATP depletion luminescence; series mostly up to 47.7 µM.
Sequence of Dual specificity protein kinase CLK4 (Homo sapiens) (Q9HAZ1 whole entry, looked up): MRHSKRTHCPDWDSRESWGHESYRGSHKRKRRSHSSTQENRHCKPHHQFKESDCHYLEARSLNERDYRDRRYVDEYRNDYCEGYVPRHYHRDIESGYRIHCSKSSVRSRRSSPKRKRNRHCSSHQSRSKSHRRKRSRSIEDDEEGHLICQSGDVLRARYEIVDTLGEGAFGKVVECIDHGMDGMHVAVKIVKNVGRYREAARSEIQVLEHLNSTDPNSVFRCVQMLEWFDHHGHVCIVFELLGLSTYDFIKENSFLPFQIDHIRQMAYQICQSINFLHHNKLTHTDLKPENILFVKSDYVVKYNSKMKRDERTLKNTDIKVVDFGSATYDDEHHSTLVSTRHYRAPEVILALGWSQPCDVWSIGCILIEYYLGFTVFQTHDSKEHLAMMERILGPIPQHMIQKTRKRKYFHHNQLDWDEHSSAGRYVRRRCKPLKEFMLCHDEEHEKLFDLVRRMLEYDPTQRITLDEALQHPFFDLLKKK
Protocol: NIH Molecular Libraries Probe Production Centers Network [MLPCN] NIH Chemical Genomics Center [NCGC] MLPCN Grant: 1R03MH084827-01 Assay Submitter (PI): Tom Misteli NCGC Assay Overview: Clk4 (Invitrogen, cat# PV3839) was assayed using ATP and the RS repeat peptide (AnaSpec cat # 61722) as substrates. Following the Clk4 reaction, the remaining ATP levels were detected using Promega Kinase-Glo technology wherein the remaining ATP from the kinase reaction is detected using Ultra-Glo luciferase and D-luciferin which generates a bioluminescence signal from the ATP.
NCGC Assay Protocol Summary: Two uL/well of substrate-buffer solution (100 uM RS peptide, 1 uM ATP, 25 mM Tris pH7.5, 10 mM MgCl2, 0.5 mM EGTA, 2.5 mM DTT, 0.01% Triton X-100 final concentration) was dispensed into 1536-well, assay plates (Greiner, solid white medium-binding plates) with Aurora Discovery BioRAPTR Flying Reagent Dispenser (FRD; Beckton-Dickenson). Using a Kalypsys pin tool equipped with a 1536-pin tool, 23 nL of compound solution was transferred to the assay plate. One uL/ well Clk4-buffer solution (25 nM Clk4, 25 mM Tris pH 7.5, 10 mM MgCl2, 0.5 mM EGTA, 2.5 mM DTT, 0.01% Triton X-100, final concentrations) was then added using the FRD yielding a total kinase reaction volume of 3 uL/ well. After 4.5 hours of room temperature incubation, 3 uL Kinase-Glo reagent was added for a final assay volume of 6 uL/ well. Luminescence was detected with the ViewLux plate reader (Perkin Elmer, Waltham, MA) after 5 min incubation using a 5 second exposure time and 2x binning.
For `Cc1csc(CNc2ncnc3ccc(-c4ccco4)cc23)c1`, the Potency was “inactive”. For `c1nc(NCC2CCCO2)c2ccc(-c3ccc4c(c3)OCO4)cc2n1` (stereo not given), the Potency was 8440 nM (active). With `c1csc(CNc2ncnc3cc(-c4ccc5c(c4)OCO5)ccc23)c1` the Potency was 11900 nM (active). For `c1nc(NCCc2cnc[nH]2)c2ccc(-c3ccc4c(c3)OCO4)cc2n1`, the Potency was 10600 nM (active). For `Cc1nc(CSc2ncnc3ccc(-c4ccc5c(c4)OCO5)cc23)cs1`, the Potency was 184 nM (active). In the case of `Fc1cccc(CNc2ncnc3ccc(-c4ccoc4)cc23)c1`, the Potency is reported as 3160 nM (active). In the case of `Cc1cccc(CNc2ncnc3ccc(-c4cccnc4)cc23)c1`, the Potency is reported as 3550 nM (active). `c1nc(NCC2CCOC2)c2cc(-c3ccc4c(c3)OCO4)ccc2n1` (stereo not given) was tested, and the Potency was 58.2 nM (active). For `c1cncc(CNc2ncnc3ccc(-c4ccoc4)cc23)c1`, the Potency was 631 nM (active). For `c1nc(NCc2ccoc2)c2cc(-c3ccc4c(c3)OCO4)ccc2n1`, the Potency was 37.7 nM (active). `COc1cccc(-c2ccc3ncnc(NCc4cccs4)c3c2)c1` was tested, and the Potency was 519 nM (active). With `OCc1ccc(-c2ccc3ncnc(NCCc4cnc[nH]4)c3c2)o1` the Potency was 733 nM (active). With `CCN(Cc1cccs1)c1ncnc2ccc(-c3ccc4c(c3)OCO4)cc12` the Potency was 51.9 nM (active). For `CCN(Cc1sccc1C)c1ncnc2ccc(-c3ccc4c(c3)OCO4)cc12`, the Potency was 146 nM (active). With `Cc1cccc(CNc2ncnc3ccc(-c4cccc(Cl)c4)cc23)c1` the Potency was 14100 nM (active). For `Cc1ccc(CNc2ncnc3ccc(-c4ccoc4C)cc23)o1`, the Potency was 368 nM (active). With `COc1cccc(-c2ccc3ncnc(NCc4ccc5c(c4)OCO5)c3c2)c1` the Potency was 1410 nM (active). With `CCOC(=O)c1ccoc1-c1ccc2ncnc(NCCc3cnc[nH]3)c2c1` the Potency was 23200 nM (active). `Cn1cncc1CNc1ncnc2ccc(-c3ccc4c(c3)OCO4)cc12` was tested, and the Potency was 75.2 nM (active). For `c1coc(CCNc2ncnc3ccc(-c4ccc5c(c4)OCO5)cc23)c1`, the Potency was 59.8 nM (active). With `c1csc(CCNc2ncnc3ccc(-c4ccc5c(c4)OCO5)cc23)c1` the Potency was 46.3 nM (active). `Cc1csc(CNc2ncnc3ccc(-c4cccnc4)cc23)c1` was tested, and the Potency was 4470 nM (active). `CCOC(=O)c1ccc(-c2ccc3ncnc(NCc4ncc[nH]4)c3c2)o1` was tested, and the Potency was 582 nM (active). In the case of `Fc1cccc(CNc2ncnc3ccc(-c4ccc5c(c4)OCO5)cc23)c1`, the Potency is reported as 100 nM (active). With `c1nc(N2CCC(N3CCCC3)CC2)c2cc(-c3ccc4c(c3)OCO4)ccc2n1` the Potency was 4630 nM (active). With `FC1(F)Oc2ccc(-c3ccc4ncnc(NCc5cccs5)c4c3)cc2O1` the Potency was 18400 nM (active). In the case of `CC(c1ccco1)N(C)c1ncnc2ccc(-c3ccc4c(c3)OCO4)cc12` (stereo not given), the Potency is reported as 67.1 nM (active). `NCCNc1ncnc2ccc(-c3ccc4c(c3)OCO4)cc12` was tested, and the Potency was 73.3 nM (active). `Clc1cccc(-c2ccc3ncnc(NCc4cccs4)c3c2)c1` was tested, and the Potency was 7940 nM (active). For `Cc1ccc(CNc2ncnc3ccc(-c4ccc5c(c4)OCO5)cc23)s1`, the Potency was 189 nM (active). In the case of `c1c[nH]c(CNc2ncnc3ccc(-c4ccc5c(c4)OCO5)cc23)n1`, the Potency is reported as 94.7 nM (active). For `Cc1nc(CNc2ncnc3ccc(-c4ccoc4C)cc23)cs1`, the Potency was 823 nM (active). For `Cc1ccc(CNc2ncnc3cc(-c4ccc5c(c4)OCO5)ccc23)o1`, the Potency was 5980 nM (active). For `CN(Cc1cncn1C)c1ncnc2ccc(-c3ccc4c(c3)OCO4)cc12`, the Potency was 292 nM (active). With `Cc1ccsc1CNc1ncnc2ccc(-c3ccc4c(c3)OCO4)cc12` the Potency was 33.6 nM (active). With `c1cncc(CNc2ncnc3ccc(-c4ccc5c(c4)OCO5)cc23)c1` the Potency was 100 nM (active). `CCOC(=O)c1ccoc1-c1ccc2ncnc(NCc3ccc(C)o3)c2c1` was tested, and the Potency was 5820 nM (active). In the case of `COc1cccc(-c2ccc3ncnc(NCc4cc(C)cs4)c3c2)c1`, the Potency is reported as 794 nM (active). With `Cn1ccc2cc(-c3ccc4ncnc(NCc5cccs5)c4c3)ccc21` the Potency was 31600 nM (active). `Cc1nc(C)c(-c2ccc3ncnc(NCCc4cnc[nH]4)c3c2)s1` was tested, and the Potency was 3680 nM (active).
